Experimental data published in the supplement of paper PMC3414501.
Counter-ions that a name gives are not always drawn.

The compounds below were run on S. cerevisiae NKY1551 his4x/his4B, sporulating (assay: HIS4 meiotic recombination assay sensitivity score (z-score vs DMSO controls); higher = stronger inhibition of sporulation/recombination, active = hit call of the paper). Settings: stock concentration (mM, diluted 1:100): 7.6;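 active = HIS4 sensitivity z-score above 5 vs DMSO controls; inactive = score 5 or below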.
Description: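 NIH Clinical Collection compounds were added 1:100 from stock (about 100 µM final) to S. cerevisiae. Growth: average doubling time (AvgG) over 24 h of BY4741 (wild-type) or AD1-9 (drug-efflux-pump deficient) in rich media. HIS4: the his4x/his4B heteroallelic recombination reporter strain (SK1) was sporulated 5 h with compound at 30°C, then colony density was read on -his plates after 48 h. Sensitivity score = (compound − mean of 8 DMSO controls)/SD of DMSO controls. Hit cutoffs are >2 for growth and >5 for sporulation.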

SMILES	HIS4 meiotic recombination assay sensitivity score
CN1CC[C@]23CCCC[C@H]2[C@H]1Cc1ccc(O)cc13 [Levorphanol tartrate]	-1.13 (inactive)

Same assay, conditions: stock concentration (mM, diluted 1:100): 8.2

SMILES	HIS4 meiotic recombination assay sensitivity score
COc1ccc2c(c1)[C@]13CCCC[C@@H]1[C@H](C2)N(C)CC3 [Dextromethorphan hydrobromide]	5.52 (active)

Same assay, conditions: stock concentration (mM, diluted 1:100): 8.6

SMILES	HIS4 meiotic recombination assay sensitivity score
CCOC(=O)C1(c2ccccc2)CCN(CCC(C#N)(c2ccccc2)c2ccccc2)CC1 [Diphenoxylate]	0.41 (inactive)

Same assay, conditions: stock concentration (mM, diluted 1:100): 8.7

SMILES	HIS4 meiotic recombination assay sensitivity score
CC(=O)O[C@H]1C[C@@H]2CC[C@@H]3[C@H](CC[C@@]4(C)[C@H]3C[C@H]([N+]3(C)CCCCC3)[C@@H]4OC(C)=O)[C@@]2(C)C[C@@H]1[N+]1(C)CCCCC1 [Pancuronium]	-0.44 (inactive)

Same assay, conditions: stock concentration (mM, diluted 1:100): 9

SMILES	HIS4 meiotic recombination assay sensitivity score
Cc1ncc2n1-c1ccc(Cl)cc1C(c1ccccc1F)=NC2 [Midazolam hydrochloride]	4.65 (inactive)

Same assay, conditions: stock concentration (mM, diluted 1:100): 9.9

SMILES	HIS4 meiotic recombination assay sensitivity score
CCCCCCCCCOc1ccc2[nH]cc(CCN)c2c1 [5-Nonyloxytryptamine]	-2.09 (inactive)

Same assay, conditions: stock concentration (mM, diluted 1:100): 10

SMILES	HIS4 meiotic recombination assay sensitivity score
NC(=O)C[S+]([O-])C(c1ccccc1)c1ccccc1 (stereo not given) [Modafinil]	-0.33 (inactive)
COC(=O)N1CCN(C(=O)Cc2ccc(Cl)c(Cl)c2)C(CN2CCCC2)C1 (stereo not given)	-0.89 (inactive)
C[C@]12CC[C@H]3[C@@H](CCC4=CC(=O)CC[C@@]43C)[C@@H]1CC[C@@H]2O [Testosterone]	-0.83 (inactive)
CC[C@]1(O)CC[C@H]2[C@@H]3CCC4=CCCC[C@@H]4[C@H]3CC[C@@]21C [Ethylestrenol]	1.02 (inactive)
CC(C)[C@]12O[C@H]1[C@@H]1O[C@]13[C@]1(O[C@H]1C[C@H]1C4=C(CC[C@@]13C)C(=O)OC4)[C@@H]2O [Triptolide]	0.28 (inactive)
CN1C(=O)CN=C(c2ccccc2)c2cc(Cl)ccc21 [Diazepam]	2.18 (inactive)
C[C@H]1CCC[C@H](O)CCCCCc2cc(O)cc(O)c2C(=O)O1 [Zeranol]	-1.27 (inactive)
C[C@]12Cc3c[nH]nc3C[C@@H]1CC[C@@H]1[C@@H]2CC[C@@]2(C)[C@H]1CC[C@]2(C)O [Stanozolol]	-0.39 (inactive)
O=C(O)C(Cl)Cl [Dichloroacetic acid]	-0.62 (inactive)
COc1ccc2[nH]cc(CCN)c2c1 [5-Methoxytryptamine]	-1.35 (inactive)
c1ccc2c(c1)Nc1ccccc1S2 [Phenothiazine]	2.62 (inactive)
C[N+]1(C)CCN(c2ccccc2)CC1 [Dimethylphenylpiperazinium Iodide]	-0.3 (inactive)
c1ccc(Cn2ccnc2)cc1 [1-Benzylimidazole]	-0.23 (inactive)
OC1CCCCC1N1CCC(c2ccccc2)CC1 (stereo not given) [Vesamicol hydrochloride]	-0.31 (inactive)
COc1cc(N)c(Cl)cc1C(=O)NC1CN2CCC1CC2 (stereo not given) [Zacopride]	-2.43 (inactive)
CCCCC/C=C\C/C=C\C/C=C\C/C=C\CCCC(=O)Nc1ccc(O)cc1	-0.8 (inactive)
Oc1ccc2c3c1O[C@H]1[C@@H](O)CC[C@@]4(O)[C@@H](C2)N(CC2CCC2)CC[C@]314 [Nalbuphine]	-0.56 (inactive)
CN1C(=O)CN=C(c2ccccc2)c2cc([N+](=O)[O-])ccc21 [Nimetazepam]	-0.26 (inactive)
C=C1C[C@@H]2[C@H](CC[C@]3(C)C(=O)CC[C@@H]23)[C@@]2(C)C=CC(=O)C=C12 [Exemestane]	3.99 (inactive)
Oc1ccc2c3c1O[C@H]1c4[nH]c5ccccc5c4C[C@@]4(O)[C@@H](C2)N(CC2CC2)CC[C@]314 [Naltrindole]	-0.51 (inactive)
FC(F)(F)c1cccc(N2CCNCC2)c1	8.84 (active)
COc1cccc(C2(O)CCCCC2CN(C)C)c1 (stereo not given) [Tramadol]	-2.65 (inactive)
O=C1Nc2ccc(Cl)cc2C(c2ccccc2Cl)=NC1O (stereo not given) [Lorazepam]	0.95 (inactive)
NC1=NC(=O)C(c2ccccc2)O1 (stereo not given) [Pemoline]	-0.78 (inactive)
COc1ccc(CCN)cc1OC [Homoveratrylamine]	-1.74 (inactive)
O=C1CN=C(c2ccccc2)c2cc([N+](=O)[O-])ccc2N1 [Nitrazepam]	-0.13 (inactive)
C[C@]12CCC(=O)C=C1CC[C@@H]1[C@@H]2CC[C@@]2(C)[C@H]1CC[C@]2(C)O [Methyltestosterone]	2.7 (inactive)
CN=C1CN(O)C(c2ccccc2)=c2cc(Cl)ccc2=N1 [Chlordiazepoxide]	-1.07 (inactive)
CCCN1C[C@H](CSC)C[C@@H]2c3cccc4[nH]cc(c34)C[C@H]21 [Pergolide mesylate]	-0.45 (inactive)
CN1C(=O)COc2c(C(=O)NC3CN4CCC3CC4)cc(Cl)cc21 (stereo not given) [Azasetron]	1.08 (inactive)

Same assay, conditions: stock concentration (mM, diluted 1:100): 10.1

SMILES	HIS4 meiotic recombination assay sensitivity score
C[C@]12CCC(=O)C[C@@H]1CC[C@@H]1[C@@H]2CC[C@@]2(C)[C@H]1CC[C@]2(C)O [Mestanolone]	-0.62 (inactive)
COc1ccc2[nH]cc(C3=CCNCC3)c2c1	3.92 (inactive)
C[N+]1(CCC(C(N)=O)(c2ccccc2)c2ccccc2)CCCCC1 [Fenpiverinium bromide]	-1.06 (inactive)
C[C@]12CC[C@H](O)CC1=CC[C@@H]1[C@@H]2CC[C@@]2(C)[C@H]1CC[C@]2(C)O [Methylandrostenediol]	-1.02 (inactive)
